# CYP2C19 inhib: blockers of cytochrome P450 2C19 activity – biochemical, luminescence, ADME assay, primary screen | P33261 | CYP2C19 Supersomes, luciferin-H EGE luminescence, 30 min | inhibition, % at 5 µM | actives 21% (n = 96,000) | AID 778, 2007;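 active means CYP2C19 inhibition above a set limit at 5 µM in the primary screen, cut at about 50% in these data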;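 further: plate controls were negative control wells for no effect and 2.5 mM tranylcypromine positive control for full effect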
# Target sequence (P33261 whole entry, looked up): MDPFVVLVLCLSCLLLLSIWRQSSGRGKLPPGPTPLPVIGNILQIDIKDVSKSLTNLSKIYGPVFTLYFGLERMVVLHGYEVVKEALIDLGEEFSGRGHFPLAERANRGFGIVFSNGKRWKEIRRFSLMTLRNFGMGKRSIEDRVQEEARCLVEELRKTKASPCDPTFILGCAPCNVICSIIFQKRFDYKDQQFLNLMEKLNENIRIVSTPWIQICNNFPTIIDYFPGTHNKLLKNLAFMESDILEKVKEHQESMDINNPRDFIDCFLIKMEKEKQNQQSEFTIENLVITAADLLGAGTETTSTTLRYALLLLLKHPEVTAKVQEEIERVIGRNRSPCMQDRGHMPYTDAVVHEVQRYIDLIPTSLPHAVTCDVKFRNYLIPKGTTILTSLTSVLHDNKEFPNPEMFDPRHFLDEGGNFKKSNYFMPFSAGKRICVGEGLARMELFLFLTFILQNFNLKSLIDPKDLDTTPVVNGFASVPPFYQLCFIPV
# MRP reversal: reversal of MRP1-mediated doxorubicin resistance, primary screen, H69AR cells, doxorubicin co-treatment. H69AR cells + 2 uM doxorubicin, CellTiter-Glo, 72 h. differential viability (reversal), % at 10 µM. actives 0.04% (n = 85,000). AID 602, 2007;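 active means viability drop by adding the cancer drug above about 55%, with treated viability meeting a 40% cutoff, limit read from the data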;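 further: viability without doxorubicin minus viability with 2 µM doxorubicin for each compound; larger differential means the compound sensitizes cells more to doxorubicin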
# CYP2C9 act: human CYP2C9 activators, primary screen, biochemical, luminescence; Cytochrome P450 2C9 (Homo sapiens), P11712; recombinant CYP2C9, luciferin-H conversion; active compounds read high; factor 1 = untreated enzyme, 0 = blocked; activation factor at 5 µM; actives 1.4% (n = 96,000); AID 1024, 2008;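 active means activation factor of 2 or more for CYP2C9 at a 5 µM dose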;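 further: 0 = sulfaphenazole-blocked wells and 1 = vehicle-only wells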
# CYP2C19 act: human CYP2C19 activators, primary screen, biochemical, luminescence; AID 1025, 2008; activation factor at 5 µM; 96,000 tested, under 10 active; recombinant CYP2C19, luciferin-H EGE luminescence; active compounds read high; 0 = fully inhibited enzyme, 1 = untreated enzyme;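 active means activation factor of at least 2 at 5 µM in the primary screen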;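 further: 0 = wells with 2.5 mM tranylcypromine and 1 = vehicle-only wells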
# MRP-1 activ: H69AR viability gain despite doxorubicin, primary screen, MRP-1 activator project, H69AR cells, CellTiter-Glo. viability rescue. actives 0.61% (n = 140,000). viability increase, % at 10 µM;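 active means viability gain under doxorubicin at or above a set limit, the compound median plus 3 SD, cut at about 4.7% in these data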;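 further: MRP-1 overexpressing cells given doxorubicin 25 µM after compound pretreatment; 18-22 h compound pretreatment then 72 h with doxorubicin before readout; 0% = doxorubicin-only wells and 100% = vehicle-treated cells without doxorubicin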
# CYP2C9 inhib: blockers of cytochrome P450 2C9 activity – biochemical, luminescence, ADME assay, primary screen; P11712; CYP2C9 Supersomes, luciferin-H conversion; inhibition, % at 5 µM; actives 20% (n = 96,000);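 active means blocking of liver enzyme CYP2C9 beyond about 50% at 5 µM, limit read from the data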
# Numbers without * were called inactive; . = no result given. A selection: hits, their analogues and other compounds. The true share with any hit is near 21%.
SMILES,CYP2C19 inhib,MRP reversal,CYP2C9 act,CYP2C19 act,MRP-1 activ,CYP2C9 inhib
COc1ccc(OC)c(S(=O)(=O)N(C)CC(=O)Nc2ccccc2OC)c1,77*,-5,0.7,0.2,-1,26
O=C(O)CCCNS(=O)(=O)c1ccc(F)cc1,-13,4,1.1,1.1,-2,-6
CN=C1SC(CC(=O)Nc2cccc(Cl)c2Cl)C(=O)N1C (stereo not given),15,7,1.2,0.8,0,-21
Cc1cc(C(=O)CNCc2ccco2)c(C)n1-c1ccc(F)cc1,51*,10,0.7,0.5,-2,28
CCNC(=O)CSc1nc2cc(OC)c(OC)cc2c(=O)n1CCC1=CCCCC1,52*,-5,0.5,0.5,.,52*
COc1ccc(NC(=S)NCCc2ccc(Cl)cc2)c(OC)c1,86*,-2,0.8,0.1,-2,22
Cc1cccc(OCC(=O)NNC(=O)C2CCCCC2C(=O)O)c1 (stereo not given),.,.,.,.,0,.
CCCN(CCC)C(=O)NC1CC(=O)N(c2ccc(OC)cc2)C1 (stereo not given),.,.,.,.,-1,.
COc1ccc(CNC(=S)Nc2ccccc2C)cc1,98*,15,0.9,0,-2,7
COc1ccccc1NC(=O)CC1C(=O)Nc2c1c(=O)n(C)c(=O)n2C (stereo not given),10,-33,0.4,0.9,-2,58*
COc1cccc(/C=N/N2CCN(c3ccncc3S(=O)(=O)N3CCCCC3)CC2)c1,.,.,.,.,-2,.
O=C(O)C1CCCN1S(=O)(=O)c1ccc(Br)s1 (stereo not given) (tested in a mixture with another compound),59*,-9,1.1,0.4,0,-13
COc1cc(/C=C(\NC(=O)c2ccccc2)C(=O)Nc2cccc(O)c2)c([N+](=O)[O-])cc1OC,6,.,0.7,0.9,-1,27
Cc1noc(C)c1C(=O)NCCCN1CCCC1=O,-13,3,1.2,1.1,0,-16
CCOc1ccc(CCNC(=O)CN(C)S(=O)(=O)c2cccc3nsnc23)cc1OCC,22,-3,0.5,0.8,0,49
CC1CCCCC12NC(=O)N(CC(=O)Nc1sc3c(c1C(N)=O)CCC3)C2=O (stereo not given),23,.,0.3,0.8,-3,70*
CCn1c(NCc2c[nH]c3ccccc23)nc2ccccc21,.,0,.,.,.,.
Cc1nc(SCCO)c2oc3ccccc3c2n1,27,13,0.5,0.7,-1,48
CCOc1ccc(NC(=O)Cn2cc(C(=O)c3ccco3)c3ccccc32)cc1,-2,0,0.9,1,-2,11
O=c1c2ccccc2nc(-c2ccc(Cl)cc2)n1C1CCS(=O)(=O)C1 (stereo not given),.,12,.,.,.,.
CC(=O)Nc1ccc(OCC(O)CN2CCN(c3ccc(C)c(Cl)c3)CC2)cc1 (stereo not given),68*,8,0.3,0.3,-2,73*
COc1ccc(-c2nc(C#N)c(NCC3CCCO3)o2)cc1 (stereo not given),59*,-8,0.3,0.4,0,68*
CCOC(=O)C(C)n1cnc2c(nnn2-c2cccc(Cl)c2)c1=O (stereo not given),-7,2,2*,1.1,0,-96
O=C(COC(=O)C1c2ccccc2Oc2ccccc21)NC1CCS(=O)(=O)C1 (stereo not given),32,27,1.3,0.7,-3,-26
CC(C)OCCCNC(=O)CCSc1ccc(Cl)cc1,63*,1,0.2,0.4,-1,78*
SMILES,CYP2C19 inhib,MRP reversal,CYP2C9 act,CYP2C19 act,MRP-1 activ,CYP2C9 inhib
CCCCc1n[nH]c2c1C(=O)CC(C)(C)C2,36,4,0.6,0.6,-3,38
COc1ccc(OC)c(N(CC(=O)Nc2cccnc2)S(=O)(=O)c2ccccc2)c1,98*,-10,0,0,-1,98*
COc1ccc(CCNC(=O)c2ccc(CNS(=O)(=O)c3cc(C)ccc3C)cc2)cc1OC,76*,.,0,0.2,-1,100*
CC(=O)c1ccc(NC(=O)C2CCCN2S(=O)(=O)c2cccc3cccnc23)cc1 (stereo not given),41,6,0.9,0.6,-2,14
Cc1ncc(S(=O)(=O)c2ccccc2)c(-c2ccc(Cl)cc2Cl)n1,73*,9,1,0.3,-2,2
Cc1cc(C)n2ncc(C(=O)NCc3ccc(Cl)cc3)c2n1,75*,.,0.6,0.2,-2,44
CCCn1c(=O)c2ccccc2n2c(SCCOc3ccccc3F)nnc12,56*,-2,0.5,0.4,-3,46
COc1ccccc1N(CC(=O)NC1CCCC1)C(=O)c1csnn1,91*,-5,0.8,0.1,-2,16
CCN1CCN(C(=O)Nc2ccc(Cc3ccc(NC(=O)N4CCN(CC)CC4)cc3)cc2)CC1,-7,17,1,1.1,-2,-5
CCN(CC)c1ccc(NC(=O)CN2CCN(S(=O)(=O)c3cc(Cl)ccc3OC)CC2)cc1,72*,-4,1.3,0.3,-2,-28
O=S(=O)(Nc1cccnc1)c1ccc(Cl)c(C(F)(F)F)c1,72*,5,0.4,0.3,-1,57*
CC(=O)NC1(C(F)(F)F)C(=O)NC(C)=C1C#N (stereo not given),-18,2,1.1,1.2,-3,-13
CCOC(=O)c1c(C)[nH]c(C(=O)COC(=O)c2[nH]c(C)c(C(C)=O)c2C)c1C,24,.,0.8,0.8,0,17
CCN=C1Sc2nc3ccc(OCC)cc3cc2CN1CCOC,91*,.,0,0.1,-2,96*
COc1ccc(OC)c(NC(=O)COC(=O)c2c3c(nc4ccccc24)CCCC3)c1,20,.,0.5,0.8,0,52*
O=C(CCc1ccc(Oc2cc([N+](=O)[O-])cc([N+](=O)[O-])c2)cc1)Nc1cccc(Cl)c1,.,.,.,.,-2,.
CN1CCN(c2nc3nonc3nc2N2CCN(C)CC2)CC1,5,2,0.9,0.9,0,8
O=C(Nc1ccc(N2CCN(C(=O)c3ccccc3)CC2)c(Cl)c1)c1ccco1,41,-10,0.4,0.6,-2,62*
C/C(=N\NC(=O)c1ccccc1)c1ccc(C)c([N+](=O)[O-])c1,.,.,.,.,1,.
COc1cc2c(cc1OC)CN(C(=O)CCCOc1ccc(Cl)cc1Cl)CC2,43,16,0.4,0.6,0,57*
CCCCOc1ccc(-c2nnn(CC(=O)NCc3ccco3)n2)cc1,-22,-14,0.9,1.2,-5,13
CCOc1ccc(-c2nc(C#N)c(NC3CC3)o2)cc1,69*,.,0.8,0.3,-1,25
CCN1C(=O)N(CN2CCOCC2)C2C1N(CN1CCOCC1)C(=O)N2CC (stereo not given),0,27,0.9,1,.,14
FC(F)(F)C1=CC(c2ccccc2)=NCCN1,2,1,1,1,-2,-3
CCN(CC)CCOc1c(Br)ccc2c1sc1nc3n(c(=O)c12)CCC3,84*,-14,0.8,0.2,-4,15
